We go through nine molecules from PubChem BioAssay.

Test [1] in a line: compounds binding Alexa647 anti-His antibody – biochemical, small-molecule microarray, 635 nm fluorescence, artefact control for SMM control protein annotation, primary screen (AID 1128).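 Further: score merges feature fluorescence with signal-to-noise for each printed compound spot.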 Conditions: higher = more signal.
For test [2], the system named is Human papillomavirus type 1a E7 protein (residues 1-88). The test is described as follows: HPV1a E7 small-molecule binders, primary screen, biochemical, small-molecule microarray, residues 1-88, 635 nm (AID 1129). Conditions: small-molecule microarray binding, fluorescence 635 nm; higher = more signal.
The target of test [3] is Focal adhesion kinase 1 (Homo sapiens) (UniProt Q05397). The test is described as follows: PTK2 protein binding on printed compound slides – biochemical, small-molecule microarray, 635/667 nm fluorescence, BSA, DTT, primary screen (AID 1130).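 Further: composite of spot emission at 667 nm and signal to noise over triplicate slides.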 Conditions: 635 nm fluorescence, higher = more signal.
Chain of Focal adhesion kinase 1 (Homo sapiens) (Q05397 whole entry, looked up): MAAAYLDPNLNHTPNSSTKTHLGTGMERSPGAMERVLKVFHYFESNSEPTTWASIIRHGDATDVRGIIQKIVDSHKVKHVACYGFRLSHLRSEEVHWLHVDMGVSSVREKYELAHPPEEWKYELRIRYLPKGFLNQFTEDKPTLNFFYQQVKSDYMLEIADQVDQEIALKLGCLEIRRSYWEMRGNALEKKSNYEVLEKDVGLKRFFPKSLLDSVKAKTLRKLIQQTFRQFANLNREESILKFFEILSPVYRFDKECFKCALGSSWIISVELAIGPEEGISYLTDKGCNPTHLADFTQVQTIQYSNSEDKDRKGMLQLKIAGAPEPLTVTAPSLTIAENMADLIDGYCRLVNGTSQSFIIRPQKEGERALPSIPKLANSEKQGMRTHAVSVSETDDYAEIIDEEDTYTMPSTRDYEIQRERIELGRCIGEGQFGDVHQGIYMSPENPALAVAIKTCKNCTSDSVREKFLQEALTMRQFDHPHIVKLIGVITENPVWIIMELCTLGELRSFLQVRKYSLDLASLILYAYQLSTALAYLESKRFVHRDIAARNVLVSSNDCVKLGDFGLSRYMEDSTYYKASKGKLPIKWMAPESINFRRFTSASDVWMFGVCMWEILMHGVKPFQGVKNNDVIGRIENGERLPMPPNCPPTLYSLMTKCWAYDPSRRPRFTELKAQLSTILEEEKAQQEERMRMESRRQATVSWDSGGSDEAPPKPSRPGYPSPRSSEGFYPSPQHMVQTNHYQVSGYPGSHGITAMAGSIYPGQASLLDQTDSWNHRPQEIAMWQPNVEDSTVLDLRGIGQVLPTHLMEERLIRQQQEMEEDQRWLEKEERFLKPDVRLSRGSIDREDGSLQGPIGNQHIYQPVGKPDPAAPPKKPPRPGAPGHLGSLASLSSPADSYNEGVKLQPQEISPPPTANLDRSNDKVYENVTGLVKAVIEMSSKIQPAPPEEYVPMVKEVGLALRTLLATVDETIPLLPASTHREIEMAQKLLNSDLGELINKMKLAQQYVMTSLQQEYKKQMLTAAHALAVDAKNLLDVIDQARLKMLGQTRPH
The subject of test [4] is Fibrinogen (Alexa647-labelled). Description: Alexa647-fibrinogen binding to printed small molecules – biochemical, small-molecule microarray, 635/667 nm fluorescence, artefact control for SMM control-protein annotation, profiling panel (AID 1131).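 Further: z-score merges 667 nm fluorescence with per-spot signal-to-noise over triplicate slides.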 Conditions: fibrinogen-A647 binding fluorescence, higher = more signal.
In test [5] the target is Follistatin (Homo sapiens) (UniProt P19883). Description: FST protein binding to printed compounds – biochemical, small-molecule microarray, 635/667 nm fluorescence, primary screen (AID 1132). Conditions: 635 nm fluorescence, higher = more signal.
Chain of Follistatin (Homo sapiens) (P19883 whole entry, looked up): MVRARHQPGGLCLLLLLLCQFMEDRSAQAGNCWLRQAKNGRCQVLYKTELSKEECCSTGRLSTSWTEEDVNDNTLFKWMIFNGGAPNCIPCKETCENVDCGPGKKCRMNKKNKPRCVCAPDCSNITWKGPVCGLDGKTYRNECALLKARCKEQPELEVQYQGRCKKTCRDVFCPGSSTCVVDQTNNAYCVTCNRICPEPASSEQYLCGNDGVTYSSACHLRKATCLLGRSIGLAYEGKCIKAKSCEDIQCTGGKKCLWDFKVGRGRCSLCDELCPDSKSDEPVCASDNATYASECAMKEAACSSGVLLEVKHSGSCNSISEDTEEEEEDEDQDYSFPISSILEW
The target in test [6] is Fibroblast growth factor 2 (Homo sapiens) (UniProt P09038). The test is described as follows: basic fibroblast growth factor binding to printed compounds – biochemical, small-molecule microarray, 635/667 nm fluorescence, primary screen (AID 1133). Conditions: FGF2, fluorescence 635/667, higher = more signal.
Chain of Fibroblast growth factor 2 (Homo sapiens) (P09038 whole entry, looked up): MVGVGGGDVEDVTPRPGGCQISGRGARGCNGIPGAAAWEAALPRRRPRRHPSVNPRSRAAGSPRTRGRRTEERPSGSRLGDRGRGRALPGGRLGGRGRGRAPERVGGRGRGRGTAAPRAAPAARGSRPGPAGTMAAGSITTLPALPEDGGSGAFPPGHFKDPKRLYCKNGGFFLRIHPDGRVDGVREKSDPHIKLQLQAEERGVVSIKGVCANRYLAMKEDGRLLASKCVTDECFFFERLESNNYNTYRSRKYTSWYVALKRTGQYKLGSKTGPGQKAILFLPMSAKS
A short description of test [7]: JC-1 mitochondrial potential readout, lung cancer cells – cell-based, A549, JC-1 fluorescence, basal, 24 h, 100 nL, profiling panel (AID 1138).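 Further: A549 lung adenocarcinoma cells under basal conditions with no added stimulus; test concentration not given here.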 Conditions: higher = more signal.
The test system of test [8] is Lefty1. The test is described as follows: Lefty1 protein binding to printed compounds – biochemical, small-molecule microarray, 635/667 nm fluorescence, primary screen (AID 1139). Conditions: fluorescence 635/667, higher = more signal.
The test system of test [9] is wheat germ agglutinin (Triticum aestivum), Alexa647-labelled. Description: Alexa647-WGA lectin binding to printed small molecules – biochemical, small-molecule microarray, 635/667 nm fluorescence, artefact control for SMM control-protein annotation, profiling panel (AID 1140).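 Further: score merges 667 nm feature emission with signal to noise over triplicate slides.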 Conditions: WGA-A647 binding, 635 nm fluorescence, higher = more signal.
In test [10] the target is Luciferin 4-monooxygenase (Photinus pyralis) (UniProt P08659). Description: inhibition of purified Photinus pyralis luciferase – biochemical, luminescence, purified enzyme, 2006 set, primary screen (AID 1141).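 Further: cell-free assay with purified firefly luciferase at 100 ng per well in PBS; test concentration not given here.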 Conditions: purified firefly luciferase, SteadyGlo luminescence, 30 min; higher = more signal, called active from +8 up or from −8 down.
Chain of Luciferin 4-monooxygenase (Photinus pyralis) (P08659 whole entry, looked up): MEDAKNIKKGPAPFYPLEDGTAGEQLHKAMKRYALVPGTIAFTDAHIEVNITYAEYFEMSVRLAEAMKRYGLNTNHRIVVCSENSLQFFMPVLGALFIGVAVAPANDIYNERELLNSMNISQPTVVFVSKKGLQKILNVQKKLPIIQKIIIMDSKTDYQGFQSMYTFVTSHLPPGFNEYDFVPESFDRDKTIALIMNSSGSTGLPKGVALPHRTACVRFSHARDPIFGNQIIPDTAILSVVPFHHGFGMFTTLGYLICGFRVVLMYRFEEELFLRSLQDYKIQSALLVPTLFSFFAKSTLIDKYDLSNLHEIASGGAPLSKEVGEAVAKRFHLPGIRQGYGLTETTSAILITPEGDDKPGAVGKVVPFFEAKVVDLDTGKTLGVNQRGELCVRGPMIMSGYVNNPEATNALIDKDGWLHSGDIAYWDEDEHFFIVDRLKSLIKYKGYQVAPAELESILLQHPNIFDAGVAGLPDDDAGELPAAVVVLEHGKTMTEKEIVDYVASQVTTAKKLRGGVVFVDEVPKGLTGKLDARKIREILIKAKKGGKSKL
The test system of test [11] is Wnt5a (protein binding on small-molecule microarray). The test is described as follows: small molecules binding Wnt5a protein – biophysical, small-molecule microarray, 635/667 nm fluorescence, primary screen (AID 1142).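 Further: fluorescence read at 667 nm with signal to noise per printed feature.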 Conditions: 635 nm fluorescence, higher = more signal.
Test [12] in a line: ATP-based viability of Huh7 replicon cells – cell-based, CellTiter-Glo luminescence, basal, 48 h, cytotoxicity control for HCV replication inhibitor project, primary screen (AID 1143).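 Further: Huh7 hepatoma cells carrying a hepatitis C replication reporter with no stimulus; test concentration not given here.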 Conditions: higher = more signal, called active from +8 up or from −8 down. (In general: In antiviral work, replicon cells carry a viral genome segment that copies itself.)
A short description of test [13]: Pseudomonas biofilm growth suppression – PAO1 strain, BacTiter-Glo luminescence, LB-PBS, primary screen (AID 1144). Conditions: P. aeruginosa PAO1 biofilm, 12 h, higher = more signal.
Test [14] can be described thus: basal CRE-LacZ reporter activity in PC12 – cell-based, unstimulated, primary screen (AID 1145). Conditions: no forskolin, luminescence, 4.5 h, higher = more signal, called active from +8 up or from −8 down.
A short description of test [15]: forskolin-driven CRE-LacZ activity in PC12 – cell-based, CRE-LacZ reporter, forskolin-stimulated, primary screen (AID 1146).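 Further: PC12 cells with 6xCRE LacZ reporter stimulated by forskolin 10 µM; beta-galactosidase reporter signal reflecting CREB driven transcription.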 Conditions: luminescence, 4.5 h, higher = more signal, called active from +8 up or from −8 down.
Test [16] deals with Streptavidin (Streptomyces avidinii) (UniProt P22629). Description: compounds binding control protein streptavidin – biophysical, small-molecule microarray, 635/667 nm fluorescence, artefact control for SMM compound annotation, primary screen (AID 1147).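 Further: signal reflects streptavidin binding to arrayed compounds as a control protein.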 Conditions: higher = more signal.
Chain of Streptavidin (Streptomyces avidinii) (P22629 whole entry, looked up): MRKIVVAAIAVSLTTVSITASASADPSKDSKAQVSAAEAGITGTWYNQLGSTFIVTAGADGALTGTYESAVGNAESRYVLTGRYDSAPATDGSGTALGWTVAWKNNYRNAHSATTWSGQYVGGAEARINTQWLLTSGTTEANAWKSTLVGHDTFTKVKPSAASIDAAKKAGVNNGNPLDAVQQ
A short description of test [17]: probe aInhba binding on compound microarray – biochemical, small-molecule microarray, 635/667 nm fluorescence, primary screen (AID 1148).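 Further: score merges 667nm spot fluorescence with signal-to-noise for antibody binding to printed compounds.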 Conditions: higher = more signal.
The target of test [18] is Torsin-1A (Homo sapiens) (UniProt O14656). Description: TOR1A wild-type binding on microarray – cell lysate, small-molecule microarray, lysate, 635/667 nm, primary screen (AID 1149). Conditions: COS7 hTOR1A-WT lysate, 635 nm fluorescence, higher = more signal.
Chain of Torsin-1A (Homo sapiens) (O14656 whole entry, looked up): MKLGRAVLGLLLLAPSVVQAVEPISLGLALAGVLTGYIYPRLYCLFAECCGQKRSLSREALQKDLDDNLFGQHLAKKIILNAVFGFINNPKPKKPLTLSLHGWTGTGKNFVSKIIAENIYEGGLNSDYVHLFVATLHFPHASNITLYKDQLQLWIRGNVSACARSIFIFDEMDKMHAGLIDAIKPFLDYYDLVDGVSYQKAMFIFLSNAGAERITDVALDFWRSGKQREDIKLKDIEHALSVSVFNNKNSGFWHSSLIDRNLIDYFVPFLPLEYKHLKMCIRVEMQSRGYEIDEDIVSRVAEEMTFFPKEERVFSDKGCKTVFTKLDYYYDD
For test [19] the target is unchanged. The test is described as follows: torsin A mutant lysate binding on microarrays – cell lysate, small-molecule microarray, COS7 lysate, 635/667 nm fluorescence, primary screen (AID 1150).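 Further: score pools 667 nm emission and signal to noise measuring lysate protein binding.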 Conditions: COS7 hTOR1A mutant lysate, 635 nm fluorescence, higher = more signal.
In test [20] the test system is Sonic hedgehog protein (Shh). The test is described as follows: Sonic hedgehog microarray binding compounds – biochemical, small-molecule microarray, 635/667 nm fluorescence, primary screen (AID 1151).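 Further: Shh protein binding to compounds spotted on small-molecule microarray slides; score combines spot fluorescence intensity with signal-to-noise across triplicate slides.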 Conditions: 635 nm fluorescence, higher = more signal.

The source made the active and inactive calls. Unless noted, how the calls were made is not given here.

For `CCCN1C(=O)[C@@]2(CCS(=O)(=O)c3ccccc3)N=C(c3ccc(OCCCO)cc3)O[C@H]2c2ccccc21`, the composite z-score is 2.79 in test [1]; 1.23 in test [2]; 0.494 in [3]; 0.762 in test [4]; 1.4 in test [5]; 0.961 in [6]. The composite z-score in test [8] is 0.78; in test [9], 0.46; in [11], 0.286; in [16] it was -0.0174; in test [17], 0.0528; in test [18], 0.069. Also, the composite z-score in test [19] was 0.655; in test [20], 1.58. The z-score is 0.782 in [7]; -0.869 (inactive) in test [10]; -4.26 (inactive) in [12]; -1.6 (inactive) in test [13]; 0.997 (inactive) in [14]; -1.61 (inactive) in [15].

Take `CCOC(=O)C1=CC[C@@H](c2ccc(-c3ccc(OCc4ccccc4)cc3)c(OC)c2)N(S(=O)(=O)c2ccc(C)cc2)[C@H]1c1ccccc1`: the composite z-score in [1] is 1.07; in test [2] it was 1.2; in test [3] it was -0.0822; in test [4] it was 0.978; in test [5], 1.2; in test [6] it was 0.275. The composite z-score in [8] is 0.329; in [9] it was 1.05; in test [11] it was 0.0858; in [16] it was 1.67; in [17], 0.119; in [18], 0.277. Besides, the composite z-score in [19] was 0.518; in test [20] it was 1.15. The z-score in test [7] was 1.63; in [10], -3.26 (inactive); in [12], -2.32 (inactive); in test [13], -1.05 (inactive); in test [14], -0.489 (inactive); in test [15] it was 0.1 (inactive).

Consider `O=C1OCCC/C=C\[C@H]2OC34C=CCN(CCN5CCOCC5)C(=O)[C@H]3N(CCCCCO)C(=O)[C@@H]4C12` (stereo not given in full), for which the composite z-score was -0.265 in test [1]; -2.02 in [2]; -1.29 in test [3]; -1.25 in test [4]; -0.267 in [5]; -0.821 in [6]. Moreover, the composite z-score in [8] is -0.84; in [9] it was -0.858; in test [11] it was -0.498; in [16] it was -0.293; in test [17] it was 0.202; in test [18], -1.01. In addition, the figures for the composite z-score in [19] and in [20] were -0.649 and 0.392, respectively. Besides, the z-score in [7] was -0.203; in [10], 0.32 (inactive); in [12] it was 0.305 (inactive); in test [13], 1.67 (inactive); in test [14], 0.597 (inactive); in [15] it was 0.515 (inactive).

Turning to `CC[C@H]1C2=C3C(CC[C@H]4C(OC)OC[C@](C)([C@@H]34)N(C(=O)OC(C)(C)C)C2)C(CO)C1CO` (stereo not given in full), the composite z-score is 2.26 in [1]; 1.18 in test [2]; 1.47 in test [3]; 0.43 in test [4]; 0.579 in [5]; -0.468 in test [6]. The composite z-score is -0.181 in test [8]; 1.06 in test [9]; 0.647 in [11]; 3.17 in [16]; 0.34 in [17]; 0.295 in test [18]. For the same molecule, the composite z-score was 1.87 in [19] and -0.623 in test [20]. The z-score was 1.16 in test [7]; 0.16 (inactive) in test [10]; -1.06 (inactive) in test [12]; 1.01 (inactive) in test [13]; -0.182 (inactive) in test [14]; 0.385 (inactive) in [15].

As for `CN(C)c1ccc(C(O)C2C=CC3C(=O)NC(=O)C3N2Nc2ccc(Cl)cc2Cl)cc1` (stereo not given), the composite z-score in test [1] was -0.129; in [2], 1.14; in test [3], 0.155; in test [4] it was 0.762; in test [5], 1.16; in test [6], -0.785. Besides, the composite z-score in [8] is -0.345; in test [9], 0.5; in [11], -0.0936; in test [16] it was 0.437; in test [17], 0.13; in [18], -0.0205. In addition, the composite z-score in test [19] is 0.776; in test [20], -0.214. The z-score was 0.587 in test [7]; -0.316 (inactive) in test [10]; 0.126 (inactive) in test [12]; -1.03 (inactive) in test [13]; 0.629 (inactive) in test [14]; 0.628 (inactive) in test [15].

With `C=C(CCCC)/C(=C/C[C@H](OC(=O)c1ccncc1)c1cccc(OCCO)c1)c1cc(C(=O)OC)ccc1OC`, the composite z-score in [1] was 1.06; in test [2], 0.492; in test [3], -0.0622; in [4], 0.723; in [5] it was 0.852; in test [6], 1.59. The composite z-score in test [8] is 1.17; in test [9], 0.311; in [11] it was 0.84; in test [16], 0.396; in [17] it was -0.0695; in [18], 0.349. Moreover, the composite z-score in [19] was 0.458; in test [20], 1.61. For the same molecule, the z-score was 0.397 in test [7]; 0.34 (inactive) in test [10]; -5.25 (inactive) in test [12]; -0.536 (inactive) in test [13]; 6.81 (inactive) in test [14]; -0.802 (inactive) in test [15].

`O=C(NCc1ccccc1)c1ccc(Br)cc1[N+](=O)[O-]`: the composite z-score in test [1] was -0.26; in test [2], 0.292; in test [3] it was -0.1; in test [4] it was -0.0828; in test [5] it was 0.405; in test [6], 0.465. Further, the composite z-score was 0.505 in [8]; 0.352 in test [9]; 0.146 in test [11]; -0.453 in test [16]; -0.183 in test [17]; 0.0031 in [18]. For the same molecule, the composite z-score is -0.232 in [19] and 0.0923 in test [20]. In addition, the z-score in test [7] is 0.543; in test [10], -0.941 (inactive); in test [12] it was -0.214 (inactive); in [13] it was 0.635 (inactive); in [14], 0.685 (inactive); in test [15] it was -0.554 (inactive).

As for `COc1ccc([Si](C)(C)[C@@H]2[C@@H](CCO)O[C@]3(C(=O)N(Cc4ccc(NC(=O)[C@H](C)O)cc4)c4ccccc43)[C@H]2C)cc1`, the composite z-score was found to be 1.79 in test [1]; 1.06 in test [2]; 0.293 in [3]; 0.94 in [4]; 0.403 in [5]; 0.137 in [6]. The composite z-score in [8] is 0.215; in test [9] it was 0.852; in test [11], 0.186; in test [16], 0.458; in test [17], -0.0471; in test [18], 0.504. In addition, the composite z-score in test [19] was 0.392; in [20] it was 0.599. Also, the z-score is -1.61 in test [7]; -0.546 (inactive) in test [10]; -8.04 (active) in test [12]; -0.261 (inactive) in test [13]; 18.4 (active) in test [14]; -1.12 (inactive) in test [15].

Regarding `C=CCC(OC(C)=O)[C@@H]1[C@@H](N(Cc2cccc3ccccc23)C(=O)Cc2ccc(F)cc2)c2cc(OCCCO)ccc2N1C(=O)Cc1ccc2ccccc2c1` (stereo not given in full), the composite z-score in [1] was -0.404; in test [2], -0.329; in test [3] it was 0.317; in test [4], -0.175; in [5], 0.0802; in test [6], -0.391. Also, the composite z-score is -0.258 in [8]; 0.191 in [9]; -0.0893 in test [11]; -0.11 in test [16]; -0.101 in test [17]; -0.52 in test [18]. The composite z-score was found to be 0.169 in test [19] and 0.332 in test [20]. For the same molecule, the z-score in test [7] was 0.331; in test [10] it was 0.693 (inactive); in [12], -0.288 (inactive); in test [13], -0.688 (inactive); in [14], -0.36 (inactive); in test [15], 1.17 (inactive).
